Laboratory results published in PubChem BioAssay AID589 (National Center for Advancing Translational Sciences (NCATS), 2007).
Hit rate of the full screen: of about 59,000 compounds, about 6,200 (11%) were called active. Inconclusive results (about 9%) are left out. Cut-off read from the data, not from the text of the source: active = max dye-equivalent concentration above about 10 nM; inconclusive = mostly about 1.1 nM to 9.6 nM; inactive = weaker than that. This excerpt belongs to a sample that is enriched for actives.

assay: qHTS Assay for Spectroscopic Profiling in 4-MU Spectral Region; conditions: compound autofluorescence, 340/450 nm, 4-MU equivalents; active compounds read high
Summary of the method: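 Compounds in 100 mM Tris, pH 8.0, sat 15 min at room temperature before fluorescence was read at 340 nm excitation/450 nm emission; a per-plate six-point 4-MU standard curve converted signals to dye-equivalent concentration at each compound concentration.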

Compound | max dye-equivalent concentration
CC(=O)Cc1nsc(NC(=O)c2ccc(COc3ccc(C)cc3)o2)n1 | inactive
C=CCSC1=C(C#N)C(c2cc(Br)c(O)c(OC)c2)CC(=O)N1 (configuration not stated) | inactive
COCCn1nnnc1C(c1ccccc1Cl)N1CCN(c2ccccc2OC)CC1 (configuration not stated) | inactive
Cc1cc2c(=O)n(C)c(SCC(=O)c3cc4ccccc4o3)nc2s1 | inactive
CC(=O)N1CCN(C(=O)Nc2cccc(C(F)(F)F)c2)CC1 | inactive
CCOc1cccc(-n2nnnc2-c2ccc(OC)cc2)c1 | inactive
Cc1cc(C)cc(NC(=O)C2CCN(c3nc(C)cc(C)n3)CC2)c1 | inactive
CC[C@]1(O)C[C@@H]2CN(CCc3c([nH]c4ccccc34)[C@@](C(=O)OC)(c3cc4c(cc3OC)N(C)[C@H]3[C@@](O)(C(=O)OC)[C@H](OC(C)=O)[C@]5(CC)C=CCN6CC[C@]43[C@@H]65)C2)C1 | 0.047 µM (active)
COc1ccc(C(=O)N2CCC3(CC2)CCN(c2ccccn2)CC3)cc1 | inactive
CCn1c(CNC(=O)c2ccc(OC)c(OC)c2)nnc1SCC(=O)Nc1ccccc1 | inactive
Cc1ccccc1S(=O)(=O)Cc1ccc(C(=O)NCCN2CCCCC2C)o1 (configuration not stated) | inactive
CCN(CC)C(=O)c1sc(NC(=O)c2ccco2)c(C#N)c1C | inactive
CC(C)CNC(=O)C1CCCN(S(=O)(=O)c2ccc(-n3cnnn3)cc2)C1 (configuration not stated) | inactive
C=C(C)c1cccc(C(C)(C)NC(=O)N2CCN(c3ncccn3)CC2)c1 | inactive
COCCCn1c(CCC(=O)O)ccc1-c1ccc(F)cc1 | 1.6 µM (active)
CCOc1cccc(NC(=O)CC#N)c1 | inactive
CCN(CC)Cc1c(C(=O)OC)nnn1-c1nonc1N | inactive
CCOC(=O)N1CCN(C(=O)c2ccc3nc4cc(Cl)ccc4c(=O)n3c2)CC1 | 1.3 µM (active)
COc1ccc(-n2c(C)cc(C(=O)CSc3nnc(-c4cccs4)o3)c2C)cc1 | inactive
O=C(Oc1ccc(-c2nc(-c3ccccn3)no2)cc1)c1ccccc1 | inactive
Cn1c(SCC(=O)OC2CCCCC2)nnc1-c1ccc(S(=O)(=O)N2CCCC2)cc1 | inactive
CCCS(=O)(=O)N1CCC(C(=O)NCCc2ccc(OC)c(OC)c2)CC1 | inactive
COc1ccccc1C(=O)Oc1ccc(N2C(=O)CCC2=O)cc1 | inactive
COc1ccccc1-c1nc(N2CCN(C)CC2)c2ccccc2n1 | inactive
CCOC(=O)c1c(C)[nH]c(C)c1C(=O)CSc1nc(N)cc(N)n1 | inactive
CC(C)(C)n1nnc(CCc2nnn(C(C)(C)C)n2)n1 | inactive
CC(=O)Nc1nonc1-c1nc2ccccc2n1Cc1ccccn1 | inactive
